Data published in PubChem BioAssay AID1159580 (chemical genetic matrix, 2015).
About 2,000 (36%) of roughly 5,500 compounds were called active. Another 18% or so got no clear call; they are omitted. No stated cut-off is given here; in the data, active means normalized growth mostly below about 0.91 (no sharp cut-off); inconclusive means no clear call, values can overlap the other calls; inactive means mostly above about 0.92. The list shows a part of the results.

Assay: chemical genetic growth profiling, strain panel (AID 1159580);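 further: tested at 20 µM; growth read once vehicle control cultures reached saturation at 30 °C; 1 = growth at the plate median or of vehicle wells; lower values mean less growth of the strain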
Conditions: growth OD

Measured: normalized growth

CCC(=O)c1c(O)cc(O)cc1O
inactive: S. cerevisiae deletion strains, locus YKL009W, strain mrt4, active compounds read low 1.03 | S. cerevisiae deletion strains, locus YKL068W, active compounds read low 0.989 | S. cerevisiae deletion strains, locus YKL085W, strain MDH1 (second series), active compounds read low 0.986 | S. cerevisiae deletion strains, locus YKL085W, strain MDH1, active compounds read low 0.986 | S. cerevisiae deletion strains, locus YKL160W, strain elf1, active compounds read low 0.972 | S. cerevisiae deletion strains, locus YKL190W, strain CNB1, active compounds read low 1 | S. cerevisiae deletion strains, locus YKR001C, strain vps1, active compounds read low 0.959 | S. cerevisiae deletion strains, locus YKR026C, strain gcn3, active compounds read low 0.992 | S. cerevisiae deletion strains, locus YKR091W, strain srl3, active compounds read low 0.988 | S. cerevisiae deletion strains, locus YLL001W, strain dnm1, active compounds read low 0.99 | S. cerevisiae deletion strains, locus YLL026W, active compounds read low 0.999 | S. cerevisiae deletion strains, locus YLL041C, strain sdh2, active compounds read low 0.985 | S. cerevisiae deletion strains, locus YLR027C, strain aat2, active compounds read low 0.987 | S. cerevisiae deletion strains, locus YLR039C, strain RIC1, active compounds read low 0.938 | S. cerevisiae deletion strains, locus YLR058C, strain SHM2, active compounds read low 1 | S. cerevisiae deletion strains, locus YLR102C, strain apc9, active compounds read low 0.979 | S. cerevisiae deletion strains, locus YLR113W, strain HOG1, active compounds read low 0.974 | S. cerevisiae deletion strains, locus YLR221C, strain rsa3, active compounds read low 1.01 | S. cerevisiae deletion strains, locus YLR258W, strain gsy2, active compounds read low 0.996 | S. cerevisiae deletion strains, locus YLR262C, strain YPT6 (second series), active compounds read low 1.01 | S. cerevisiae deletion strains, locus YLR262C, strain YPT6, active compounds read low 0.991 | S. cerevisiae deletion strains, locus YLR268W, strain sec22, active compounds read low 0.968 | S. cerevisiae deletion strains, locus YLR320W, strain mms22, active compounds read low 1.01 | S. cerevisiae deletion strains, locus YLR330W, strain CHS5, active compounds read low 1 | S. cerevisiae deletion strains, locus YLR342W, strain FKS1 (second series), active compounds read low 1 | S. cerevisiae deletion strains, locus YLR342W, strain FKS1, active compounds read low 0.978 | S. cerevisiae deletion strains, locus YLR357W, strain rsc2, active compounds read low 0.968 | S. cerevisiae deletion strains, locus YLR370C, strain arc18, active compounds read low 0.981 | S. cerevisiae deletion strains, locus YLR371W, strain rom2, active compounds read low 0.982 | S. cerevisiae deletion strains, locus YLR384C, strain iki3, active compounds read low 0.98 | S. cerevisiae deletion strains, locus YLR418C, strain cdc73, active compounds read low 0.94 | S. cerevisiae deletion strains, locus YML016C, strain PPZ1, active compounds read low 0.999 | S. cerevisiae deletion strains, locus YML032C, strain rad52, active compounds read low 0.981 | S. cerevisiae deletion strains, locus YML120C, strain ndi1, active compounds read low 0.991 | S. cerevisiae deletion strains, locus YML124C, strain tub3, active compounds read low 0.978 | S. cerevisiae deletion strains, locus YMR058W, strain fet3, active compounds read low 0.978 | S. cerevisiae deletion strains, locus YMR078C, strain ctf18, active compounds read low 0.976 | S. cerevisiae deletion strains, locus YMR125W, strain sto1, active compounds read low 0.985 | S. cerevisiae deletion strains, locus YMR129W, active compounds read low 0.988 | S. cerevisiae deletion strains, locus YMR205C, strain PFK2, active compounds read low 0.998 | S. cerevisiae deletion strains, locus YMR223W, strain ubp8, active compounds read low 0.978 | S. cerevisiae deletion strains, locus YMR231W, strain pep5, active compounds read low 0.991 | S. cerevisiae deletion strains, locus YMR263W, strain SAP30, active compounds read low 1.01 | S. cerevisiae deletion strains, locus YMR307W, strain GAS1, active compounds read low 1.01 | S. cerevisiae deletion strains, locus YNL067W, strain RPL9B, active compounds read low 1.01 | S. cerevisiae deletion strains, locus YNL071W, strain lat1, active compounds read low 0.995 | S. cerevisiae deletion strains, locus YNL128W, strain TEP1, active compounds read low 1.01 | S. cerevisiae deletion strains, locus YNL153C, strain GIM3, active compounds read low 1.02 | S. cerevisiae deletion strains, locus YNL183C, strain NPR1, active compounds read low 0.953 | S. cerevisiae deletion strains, locus YNL209W, strain ssb2, active compounds read low 0.992 | S. cerevisiae deletion strains, locus YNL233W, strain BNI4, active compounds read low 0.988 | S. cerevisiae deletion strains, locus YNL248C, strain rpa49, active compounds read low 1 | S. cerevisiae deletion strains, locus YNL250W, strain rad50, active compounds read low 0.981 | S. cerevisiae deletion strains, locus YNL271C, strain bni1, active compounds read low 0.979 | S. cerevisiae deletion strains, locus YNL298W, strain CLA4, active compounds read low 0.973 | S. cerevisiae deletion strains, locus YNL307C, strain MCK1, active compounds read low 0.991 | S. cerevisiae deletion strains, locus YNL322C, strain KRE1 (second series), active compounds read low 0.97 | S. cerevisiae deletion strains, locus YNL322C, strain KRE1, active compounds read low 1.01 | S. cerevisiae deletion strains, locus YNR049C, strain mso1, active compounds read low 0.987 | S. cerevisiae deletion strains, locus YNR052C, strain pop2, active compounds read low 0.983 | S. cerevisiae deletion strains, locus YOL006C, strain TOP1, active compounds read low 1.12 | S. cerevisiae deletion strains, locus YOL012C, strain htz1 0.785 | S. cerevisiae deletion strains, locus YOL147C, strain pex11, active compounds read low 0.97 | S. cerevisiae deletion strains, locus YOR001W, strain rrp6, active compounds read low 1.02 | S. cerevisiae deletion strains, locus YOR061W, strain CKA2, active compounds read low 1.01 | S. cerevisiae deletion strains, locus YOR069W, strain VPS5, active compounds read low 1 | S. cerevisiae deletion strains, locus YOR070C, strain gyp1, active compounds read low 0.985 | S. cerevisiae deletion strains, locus YOR080W, strain dia2, active compounds read low 0.981 | S. cerevisiae deletion strains, locus YOR083W, strain WHI5, active compounds read low 0.983 | S. cerevisiae deletion strains, locus YOR106W, strain vam3, active compounds read low 0.987 | S. cerevisiae deletion strains, locus YOR136W, strain idh2, active compounds read low 0.984 | S. cerevisiae deletion strains, locus YOR144C, strain elg1, active compounds read low 0.986 | S. cerevisiae deletion strains, locus YOR184W, strain ser1, active compounds read low 0.992 | S. cerevisiae deletion strains, locus YOR231W, strain MKK1, active compounds read low 1.01 | S. cerevisiae deletion strains, locus YOR265W, strain rbl2, active compounds read low 0.982 | S. cerevisiae deletion strains, locus YOR270C, strain vph1, active compounds read low 1.04 | S. cerevisiae deletion strains, locus YOR290C, strain snf2, active compounds read low 0.973 | S. cerevisiae deletion strains, locus YOR316C, strain cot1, active compounds read low 0.984 | S. cerevisiae deletion strains, locus YPL051W, strain arl3, active compounds read low 0.973 | S. cerevisiae deletion strains, locus YPL055C, strain LGE1, active compounds read low 1.02 | S. cerevisiae deletion strains, locus YPL078C, strain atp4, active compounds read low 0.996 | S. cerevisiae deletion strains, locus YPL106C, strain sse1, active compounds read low 0.938 | S. cerevisiae deletion strains, locus YPL240C, strain hsp82, active compounds read low 0.991 | S. cerevisiae deletion strains, locus YPL241C, strain CIN2, active compounds read low 0.996 | S. cerevisiae deletion strains, locus YPL256C, strain CLN2, active compounds read low 0.997 | S. cerevisiae deletion strains, locus YPR119W, strain clb2, active compounds read low 0.971 | S. cerevisiae deletion strains, locus YPR141C, strain kar3, active compounds read low 0.974 | S. cerevisiae deletion strains, locus YPR163C, strain tif3, active compounds read low 0.991 | S. cerevisiae deletion strains, locus YPR167C, strain met16, active compounds read low 0.98 | S. cerevisiae deletion strains, strain wtn01, active compounds read low 0.978 | S. cerevisiae strains, strain wild type, active compounds read low 1.01
